From PubChem BioAssay AID1159580 (chemical genetic matrix, 2015)
Where “and” joins values, the source holds several entries; their conditions need not be identical. Equal values may be shown once. The whole screen tested about 5,500 compounds, of which about 2,000 (36%) were called active. Not shown: some 18% with an inconclusive outcome. Cut-off read from the data, not from the text of the source: active = normalized growth mostly below about 0.91 (no sharp cut-off); inconclusive = no clear call, values can overlap the other calls; inactive = mostly above about 0.92. This is one part of the list.

Assay: chemical genetic growth profiling, strain panel (AID 1159580);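 note: tested at 20 µM; growth read once vehicle control cultures reached saturation at 30 °C; 1 = growth at the plate median or of vehicle wells; lower values mean less growth of the strain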
Details: growth OD
[1] = S. cerevisiae deletion strains, locus YAL013W, strain DEP1, stronger effect = lower value
[2] = S. cerevisiae deletion strains, locus YBR229C, strain ROT2, stronger effect = lower value
[3] = S. cerevisiae deletion strains, locus YDL101C, strain DUN1, stronger effect = lower value
[4] = S. cerevisiae deletion strains, locus YDR150W, strain NUM1, stronger effect = lower value
[5] = S. cerevisiae deletion strains, locus YEL061C, strain CIN8, stronger effect = lower value
[6] = S. cerevisiae deletion strains, locus YGR052W, strain FMP48, stronger effect = lower value
[7] = S. cerevisiae deletion strains, locus YGR078C, strain PAC10, stronger effect = lower value
[8] = S. cerevisiae deletion strains, locus YHR030C, strain SLT2, stronger effect = lower value
[9] = S. cerevisiae deletion strains, locus YHR079C, strain IRE1, stronger effect = lower value
[10] = S. cerevisiae deletion strains, locus YHR082C, strain KSP1, stronger effect = lower value
[11] = S. cerevisiae deletion strains, locus YHR087W, strain rtc3, stronger effect = lower value
[12] = S. cerevisiae deletion strains, locus YJL095W, strain BCK1, stronger effect = lower value
[13] = S. cerevisiae deletion strains, locus YJR043C, strain POL32, stronger effect = lower value
[14] = S. cerevisiae deletion strains, locus YJR066W, strain TOR1, stronger effect = lower value
[15] = S. cerevisiae deletion strains, locus YJR075W, strain HOC1, stronger effect = lower value
[16] = S. cerevisiae deletion strains, locus YKL190W, strain CNB1, stronger effect = lower value
[17] = S. cerevisiae deletion strains, locus YKL203C, strain TOR2, stronger effect = lower value
[18] = S. cerevisiae deletion strains, locus YLR039C, strain RIC1, stronger effect = lower value
[19] = S. cerevisiae deletion strains, locus YLR058C, strain SHM2 (second series), stronger effect = lower value
[20] = S. cerevisiae deletion strains, locus YLR085C, strain ARP6, stronger effect = lower value
[21] = S. cerevisiae deletion strains, locus YLR113W, strain HOG1, stronger effect = lower value
[22] = S. cerevisiae deletion strains, locus YLR262C, strain YPT6, stronger effect = lower value
[23] = S. cerevisiae deletion strains, locus YML094W, strain GIM5, stronger effect = lower value
[24] = S. cerevisiae deletion strains, locus YMR219W, strain ESC1, stronger effect = lower value
[25] = S. cerevisiae deletion strains, locus YMR263W, strain SAP30, stronger effect = lower value
[26] = S. cerevisiae deletion strains, locus YNL128W, strain TEP1, stronger effect = lower value
[27] = S. cerevisiae deletion strains, locus YNL153C, strain GIM3, stronger effect = lower value
[28] = S. cerevisiae deletion strains, locus YNL183C, strain NPR1, stronger effect = lower value
[29] = S. cerevisiae deletion strains, locus YNL207W, strain RIO2, stronger effect = lower value
[30] = S. cerevisiae deletion strains, locus YNL298W, strain CLA4 (second series), stronger effect = lower value
[31] = S. cerevisiae deletion strains, locus YNL322C, strain KRE1, stronger effect = lower value
[32] = S. cerevisiae deletion strains, locus YNR030W, strain Alg12, stronger effect = lower value
[33] = S. cerevisiae deletion strains, locus YOR119C, strain RIO1, stronger effect = lower value
[34] = S. cerevisiae deletion strains, locus YOR231W, strain MKK1, stronger effect = lower value
[35] = S. cerevisiae deletion strains, locus YPL055C, strain LGE1, stronger effect = lower value
[36] = S. cerevisiae deletion strains, locus YPL241C, strain CIN2, stronger effect = lower value
[37] = S. cerevisiae deletion strains, locus YPL256C, strain CLN2, stronger effect = lower value
[38] = S. cerevisiae deletion strains, locus YPR135W, strain CTF4, stronger effect = lower value

Measured: normalized growth

O=[N+]([O-])c1cc(C(F)(F)F)cc([N+](=O)[O-])c1Oc1ccc(Cl)c(Cl)c1
active: [1] 0.0591 | [2] 0.062 | [3] 0.0834 | S. cerevisiae deletion strains, locus YDL134C, strain PPH21, stronger effect = lower value 0.0454 | [4] 0.0593 | [5] 0.053 | [6] 0.12 | [7] 0.0542 | S. cerevisiae deletion strains, locus YGR229C, strain SMI1, stronger effect = lower value 0.0505 | [8] 0.0926 and 0.11 | [9] 0.11 | [10] 0.12 | [11] 0.0631 | [12] 0.12 | S. cerevisiae deletion strains, locus YJL187C, strain SWE1, stronger effect = lower value 0.0563 | [13] 0.0569 | [14] 0.11 | [15] 0.084 | S. cerevisiae deletion strains, locus YKL171W, strain NNK1, stronger effect = lower value 0.101 | [16] 0.0457 | [17] 0.0962 | [18] 0.0653 | [19] 0.0562 | [20] 0.0698 | [21] 0.173 | [22] 0.0617 | [23] 0.0673 | [24] 0.0518 | [25] 0.0593 | [26] 0.0548 | [27] 0.0599 | [28] 0.146 | [29] 0.108 | [30] 0.0706 | [31] 0.0592 | [32] 0.0612 | S. cerevisiae deletion strains, locus YOL006C, strain TOP1, stronger effect = lower value 0.068 | [33] 0.095 | [34] 0.113 | [35] 0.0764 | [36] 0.061 | [37] 0.135 | [38] 0.184

COc1c([N+](=O)[O-])cc(C(F)(F)F)cc1[N+](=O)[O-]
inactive: [1] 0.978 | [2] 1.01 | [3] 0.982 | [4] 0.964 | [5] 1.01 | [7] 0.975 | [8] 0.732 | [11] 1.04 | [13] 0.966 | [15] 1.03 | [16] 0.998 | [19] 1.02 | [20] 0.823 | [23] 0.903 | [24] 1 | [25] 0.971 | [26] 0.976 | [27] 0.985 | [30] 0.946 | [31] 0.971 | [32] 0.975 | [35] 0.989 | [36] 0.95 | [38] 0.902 | S. cerevisiae strains, strain wild type, stronger effect = lower value 0.979
active: [18] 0.486 | [22] 0.453

Cc1cc(Sc2c([N+](=O)[O-])cc(C(F)(F)F)cc2[N+](=O)[O-])c(Cl)cc1Cl
inactive: S. cerevisiae deletion strains, locus YAR019C, strain CDC15, stronger effect = lower value 0.995 | S. cerevisiae deletion strains, locus YBL105C, strain PKC1, stronger effect = lower value 1 | S. cerevisiae deletion strains, locus YBR135W, strain CKS1, stronger effect = lower value 0.995 | S. cerevisiae deletion strains, locus YBR136W, strain MEC1, stronger effect = lower value 0.995 | S. cerevisiae deletion strains, locus YBR160W, strain CDC28, stronger effect = lower value 0.991 | S. cerevisiae deletion strains, locus YDL017W, strain CDC7, stronger effect = lower value 0.999 | S. cerevisiae deletion strains, locus YDL028C, strain MPS1, stronger effect = lower value 0.99 | [3] 0.995 | S. cerevisiae deletion strains, locus YDL108W, strain KIN28, stronger effect = lower value 0.995 | S. cerevisiae deletion strains, locus YDL132W, strain cdc53, stronger effect = lower value 0.99 | S. cerevisiae deletion strains, locus YDL214C, strain PRR2, stronger effect = lower value 0.98 | S. cerevisiae deletion strains, locus YDR052C, strain DBF4, stronger effect = lower value 0.993 | S. cerevisiae deletion strains, locus YDR054C, strain cdc34, stronger effect = lower value 0.99 | S. cerevisiae deletion strains, locus YDR226W, strain ADK1, stronger effect = lower value 0.978 | S. cerevisiae deletion strains, locus YDR477W, strain SNF1, stronger effect = lower value 0.959 | S. cerevisiae deletion strains, locus YER123W, strain YCK3, stronger effect = lower value 0.97 | S. cerevisiae deletion strains, locus YER133W, strain GLC7, stronger effect = lower value 0.998 | S. cerevisiae deletion strains, locus YFL009W, strain cdc4, stronger effect = lower value 0.992 | S. cerevisiae deletion strains, locus YFL029C, strain CAK1, stronger effect = lower value 1 | S. cerevisiae deletion strains, locus YFR003C, strain YPI1, stronger effect = lower value 0.997 | S. cerevisiae deletion strains, locus YFR019W, strain FAB1, stronger effect = lower value 0.964 | S. cerevisiae deletion strains, locus YFR028C, strain CDC14, stronger effect = lower value 0.996 | S. cerevisiae deletion strains, locus YGR040W, strain KSS1, stronger effect = lower value 0.964 | [6] 1.01 | S. cerevisiae deletion strains, locus YGR092W, strain DBF2, stronger effect = lower value 0.982 | [8] 0.928 | [9] 0.861 | [10] 0.988 | S. cerevisiae deletion strains, locus YHR205W, strain SCH9, stronger effect = lower value 0.911 | S. cerevisiae deletion strains, locus YIL147C, strain SLN1, stronger effect = lower value 0.996 | [12] 0.964 | S. cerevisiae deletion strains, locus YJL128C, strain PBS2, stronger effect = lower value 0.955 | S. cerevisiae deletion strains, locus YJL157C, strain FAR1, stronger effect = lower value 0.926 | S. cerevisiae deletion strains, locus YJR016C, strain ILV3, stronger effect = lower value 1 | S. cerevisiae deletion strains, locus YJR066W, strain TOR1 (second series), stronger effect = lower value 0.949 | [14] 0.961 | S. cerevisiae deletion strains, locus YKL048C, strain ELM1, stronger effect = lower value 0.987 | S. cerevisiae deletion strains, locus YKL067W, strain YNK1, stronger effect = lower value 0.994 | S. cerevisiae deletion strains, locus YKL101W, strain HSL1, stronger effect = lower value 0.995 | S. cerevisiae deletion strains, locus YKL193C, strain SDS22, stronger effect = lower value 0.999 | [17] 1 | [21] 1.02 | S. cerevisiae deletion strains, locus YLR133W, strain CKI1, stronger effect = lower value 0.96 | S. cerevisiae deletion strains, locus YLR403W, strain SFP1, stronger effect = lower value 0.931 | S. cerevisiae deletion strains, locus YML070W, strain DAK1, stronger effect = lower value 0.996 | S. cerevisiae deletion strains, locus YMR001C, strain CDC5, stronger effect = lower value 1 | S. cerevisiae deletion strains, locus YMR205C, strain PFK2 (second series), stronger effect = lower value 0.998 | S. cerevisiae deletion strains, locus YMR277W, strain FCP1, stronger effect = lower value 0.995 | S. cerevisiae deletion strains, locus YNL006W, strain LST8, stronger effect = lower value 1 | S. cerevisiae deletion strains, locus YNL020C, strain ARK1, stronger effect = lower value 0.924 | S. cerevisiae deletion strains, locus YNL161W, strain CBK1, stronger effect = lower value 0.977 | [28] 1.04 | [29] 0.991 | S. cerevisiae deletion strains, locus YNL222W, strain SSU72, stronger effect = lower value 0.991 | S. cerevisiae deletion strains, locus YNL307C, strain MCK1 (second series), stronger effect = lower value 0.974 | S. cerevisiae deletion strains, locus YOL078W, strain AVO1, stronger effect = lower value 0.995 | S. cerevisiae deletion strains, locus YOL136C, strain PFK27, stronger effect = lower value 0.926 | S. cerevisiae deletion strains, locus YOR061W, strain CKA2, stronger effect = lower value 0.967 | [33] 1.05 | [34] 0.976 | S. cerevisiae deletion strains, locus YOR329C, strain SCD5, stronger effect = lower value 0.994 | S. cerevisiae deletion strains, locus YPL031C, strain PHO85, stronger effect = lower value 0.928 | S. cerevisiae deletion strains, locus YPL153C, strain RAD53, stronger effect = lower value 0.965 | S. cerevisiae deletion strains, locus YPL204W, strain HRR25, stronger effect = lower value 0.947 | S. cerevisiae deletion strains, locus YPL209C, strain IPL1, stronger effect = lower value 0.999 | [37] 0.99 | S. cerevisiae deletion strains, locus YPR025C, strain CCL1, stronger effect = lower value 0.997 | S. cerevisiae deletion strains, locus YPR106W, strain ISR1, stronger effect = lower value 0.996 | S. cerevisiae deletion strains, locus YPR111W, strain DBF20, stronger effect = lower value 0.974 | S. cerevisiae deletion strains, strain NNK1, stronger effect = lower value 0.99 | S. cerevisiae deletion strains, strain TSCII, stronger effect = lower value 1
